Assay results as given in PubChem BioAssay (NCI).
About 83,000 compounds went through this panel and 20% of them were active in at least one assay; those are over-represented in the sample as a whole.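 Treatment: one concentration, 48 hours, 96-well format. Scoring: percent growth, with anything below 10 considered active.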 The source made the active and inactive calls.

Tests used:
Assay in all cases: NCI-60 one-dose screen, 48 h (100 = growth as untreated, 0 = no growth, -100 = all killed)
Details in all cases: 10 µM unless noted
[1] = test system: NCI-H23 lung
[2] = test system: NCI-H226 lung
[3] = test system: NCI-H322M lung
[4] = test system: HOP-62 NSCLC
[5] = test system: NCI-H460 lung
[6] = test system: HOP-92 NSCLC
[7] = test system: NCI-H522 lung
[8] = test system: A549/ATCC NSCLC
[9] = test system: 786-0 renal
[10] = test system: COLO 205 colon

Measured: growth

O=C(Nc1nc2ccccc2s1)c1ccc(F)cc1
inactive: [1] 89.9% | [2] 92.7% | [3] 92.5% | [4] 106% | [5] 69.2% | [6] 78.7% | [7] 92.2% | [8] 98.4% | [9] 108% | [10] 118%

COC(=O)c1nc(-c2ccccc2)oc1S(=O)(=O)Cc1ccccc1
inactive: [1] 96.8% | [2] 96.1% | [3] 98.1% | [4] 99.2% | [5] 107% | [6] 87.2% | [7] 38.1% | [8] 96.5% | [9] 71.4%
active: [10] -43%

O=C(Nc1nc2cc(C(=O)N3CCN(C(c4ccccc4)c4ccccc4)CC3)ccc2o1)c1ccc(NC2CCCCC2)c([N+](=O)[O-])c1
inactive: [1] 69.5% | [2] 65.1% | [3] 59.4% | [4] 47.4% | [5] 46.8% | [6] 73.3% | [7] 64.2% | [8] 56.1% | [9] 53.6% | [10] 79.7%

COc1cc2ncnc(Nc3ccc(F)c(Cl)c3)c2cc1OCC(=O)N1CCN(c2ccccc2)CC1
inactive: [1] 88% | [2] 92.5% | [3] 34% | [4] 103% | [5] 95.6% | [6] 86.8% | [7] 79.9% | [8] 82.9% | [9] 85.6% | [10] 112%

N=C(N)c1ccc(-c2ccc(-c3ccc(Cl)c(Cl)c3)s2)nc1
inactive: [1] 67.6% | [2] 86.9% | [4] 36.6% | [6] 77.3%
active: [3] -5.24% | [5] -61.6% | [7] -34.5% | [8] -45.6% | [9] -25.8% | [10] -40.5%

O=c1scc(-c2ccc(C(F)(F)F)cc2)s1
inactive: [1] 89% | [2] 91% | [3] 90.5% | [4] 92.3% | [5] 102% | [6] 81% | [7] 67.5% | [8] 79.1% | [9] 90.3% | [10] 131%

C=CC(=O)N1CCN(c2cccc(Oc3nccc(Nc4nnc(-c5ccc(Br)cc5)s4)n3)c2)CC1
active: [7] -2.86%
inactive: [1] 79% | [2] 88.8% | [3] 92.3% | [4] 62.2% | [5] 25.6% | [6] 88.3% | [8] 47.3% | [9] 73.5% | [10] 63.4%

CSc1nc2ccccc2cc1/C=[N+](\[O-])c1ccccc1
inactive: [1] 70% | [2] 73.9% | [3] 85.7% | [4] 67.9% | [5] 92.1% | [6] 53.2% | [7] 82.4% | [8] 97.6% | [9] 74.6% | [10] 103%

COc1ccc(F)cc1/C=C/C(=O)/C=C(/C=C/c1cc(F)ccc1OC)OB(F)F
inactive: [1] 35.2% | [2] 97.9% | [3] 103% | [4] 86.1% | [5] 75.2% | [6] 56.1% | [8] 71.7% | [9] 19.4% | [10] 10.8%
active: [7] -20.7%

CNC(=O)c1ccccc1Oc1nc(Nc2cc(OC)c(OC)c(OC)c2)ncc1Br
active: [10] -12.6%
inactive: [1] 55.2% | [2] 21.8% | [3] 58.5% | [4] 49.7% | [5] 43.9% | [6] 60.6% | [7] 53.9% | [8] 46.4% | [9] 48.9%

O=C(CSc1oc(-c2ccccc2)nc1S(=O)(=O)c1ccccc1)Nc1ccc(F)cc1
inactive: [1] 78.6% | [2] 87% | [3] 76.9% | [4] 86.1% | [5] 93.5% | [7] 72.2% | [8] 76.9% | [9] 59.1% | [10] 101%
active: [6] 2.48%

Cc1ccc2c(Cn3cc(CSc4nc5ccccc5o4)nn3)cc(=O)oc2c1
inactive: [1] 96.1% | [2] 110% | [3] 104% | [4] 105% | [5] 110% | [6] 110% | [7] 97.6% | [8] 105% | [9] 105% | [10] 111%

C[PH+](c1nc2ccccc2nc1[PH+](C)C(C)(C)C)C(C)(C)C.C[PH+](c1nc2ccccc2nc1[PH+](C)C(C)(C)C)C(C)(C)C.[Au+].[Cl-] (stereo not given)
active: [1] -90.2% | [2] -60.4% | [3] -94% | [4] -94.3% | [5] -85.5% | [6] -81.5% | [7] -88.7% | [8] -73.8% | [9] -96.6% | [10] -100%

N#Cc1ccc2c(c1)C(=O)c1c-2n(CCCN)c(=O)c2cc([N+](=O)[O-])ccc12
active: [1] -57.6% | [2] -71.6% | [3] -81.5% | [4] -89.5% | [5] -100% | [6] -2.3% | [7] -72.2% | [8] -100% | [9] -90% | [10] -100%

CN(C)S(=O)(=O)c1cccc(C(=O)Nc2nc(-c3ccc(F)c(F)c3)cs2)c1
inactive: [1] 45.7% | [2] 46.7% | [3] 106% | [4] 99.5% | [5] 49.4% | [6] 67.1% | [7] 25.2% | [8] 60.1% | [9] 64.9% | [10] 103%

Cc1ccc2c(n1)C(=O)C(Br)=C(C1CCCC1)C2=O
inactive: [1] 92.4% | [2] 94.3% | [3] 100% | [4] 84% | [5] 110% | [6] 98.4% | [7] 83.6% | [8] 94.4% | [9] 101% | [10] 52%

Cn1cc(-c2csc(-c3c[nH]c4ccc(Br)cc34)n2)c2ccnc(Cl)c21
inactive: [1] 62.1% | [2] 59.4% | [3] 67.1% | [4] 101% | [6] 64.2% | [7] 56.3% | [8] 42.4% | [9] 47% | [10] 42.5%
active: [5] 9.96%

COC(=O)[C@]12CCC(C)(C)C[C@H]1[C@H]1/C(=N/OCCc3nn[nH]n3)C[C@@H]3[C@@]4(C)CC[C@H](OC(C)=O)C(C)(C)[C@@H]4CC[C@@]3(C)[C@]1(C)CC2
active: [5] 9.64%
inactive: [1] 28.4% | [2] 33.3% | [3] 64.6% | [4] 34% | [6] 49.9% | [7] 38.3% | [8] 36.8% | [9] 51.9% | [10] 41.4%

O=C(COc1ccc(-c2nc3cc(Cl)c(Cl)cc3[nH]2)cc1)N=Nc1c(O)[nH]c2ccc(Cl)cc12
inactive: [1] 70.1% | [2] 80.8% | [3] 94.9% | [4] 89.9% | [5] 46.4% | [6] 77.1% | [7] 97.9% | [8] 75.9% | [9] 68.7% | [10] 56.2%

COC(=O)/C=C1/SC(=Nc2ccc(C(F)(F)F)cc2)N(CCc2c[nH]c3ccc(O)cc23)C1=O
active: [2] 1.54% | [3] 6.96% | [4] -26.6% | [5] -60% | [6] -54% | [7] -40.6% | [9] -59.5% | [10] -58.9%
inactive: [1] 18.6% | [8] 18.1%

COc1cccc(/C=C2\COc3ccc(O)c(O)c3C2=O)c1
inactive: [1] 47% | [2] 79.1% | [3] 36.4% | [5] 28.7% | [8] 47.6% | [10] 43.3%
active: [4] 4.02% | [6] -12% | [7] -67% | [9] -38.1%

O=C(C[C@]1(O)C(=O)Nc2ccccc21)c1cccc(C(F)(F)F)c1
inactive: [1] 92.5% | [2] 86.3% | [3] 84.4% | [4] 78.8% | [5] 97.4% | [6] 77.3% | [7] 87.1% | [8] 99.2% | [9] 95.7% | [10] 89.5%

COc1ccc(NC2=C(I)C(=O)c3ncccc3C2=O)cc1
active: [1] -43.7% | [4] -62% | [5] -57.2% | [7] -69.4% | [8] 0.0675% | [10] -53.7%
inactive: [2] 82.2% | [3] 17.4% | [6] 75.3% | [9] 11.3%

CC(=O)Oc1ccc(N2C(=O)C(Cl)=C(Nc3cccc(C(F)(F)F)c3)C2=O)cc1
inactive: [1] 100% | [2] 92.1% | [3] 98.6% | [4] 96.9% | [5] 102% | [6] 99.7% | [7] 86% | [8] 93.9% | [9] 95.7% | [10] 93.4%

CCSc1nc2scc(C)c2c(=O)[nH]1
inactive: [1] 95.1% | [2] 99.2% | [3] 104% | [4] 106% | [5] 102% | [6] 101% | [7] 94.6% | [8] 99.2% | [9] 94% | [10] 111%

C#CCOc1ccc2ncnc(Nc3ccc(NC(=O)C=C)cc3)c2c1
inactive: [2] 97.7% | [3] 69.5% | [4] 78.5% | [5] 24.1% | [8] 80%
active: [1] 2.09% | [6] -36.8% | [7] -75.7% | [9] -37.7% | [10] -57.6%
